Experimental data as given in PubChem BioAssay (NCATS).
Inconclusive results are not listed. Where a call stands in place of a potency, no number is given. Activity calls are given as the source filed them. The call rests on the fitted dose curve; in most records, active means well fitted inhibition curve with a large enough effect; inconclusive means small, poorly fitted or top-dose-only effect; inactive means flat fitted curve, though single readings scatter.

Target: Calcium and integrin-binding protein 1 (Homo sapiens) (UniProt Q99828)
Sequence (Q99828 whole entry, looked up): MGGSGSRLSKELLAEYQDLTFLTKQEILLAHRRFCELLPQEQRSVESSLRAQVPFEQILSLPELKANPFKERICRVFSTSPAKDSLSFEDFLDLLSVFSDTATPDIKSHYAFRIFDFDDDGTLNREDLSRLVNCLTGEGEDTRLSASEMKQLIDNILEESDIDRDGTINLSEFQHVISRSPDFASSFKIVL
Assay: Primary qHTS for Identification of Calcium Integrin Binding Protein 1 (CIB1) Competitor (AID 1508620); further: top concentration of the series differs between compounds
Details: CIB1-GST / FITC-alphaIIb peptide fluorescence polarization; series mostly up to 114 µM
In short: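 Fluorescence polarization competition: GST-tagged CIB1 (1 uM final) preincubated with compound 15 min at room temperature, then FITC-labelled alphaIIb peptide (100 nM final) added. After 15 min at room temperature, polarization read at Ex 480/Em 540.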

Compound | Potency
Cc1cc(C)nc(NC(=S)N2CCN(c3cncs3)CC2)c1 | inactive
O=C1c2ccccc2C(=O)N1c1cc(=O)c2ccccc2[nH]1 | inactive
O=C1c2ccccc2C(=O)N1c1noc2ccccc12 | inactive
O=C(O)c1ccc(-c2cccc(-c3nn4c(=O)cc(N5CCNCC5)nc4s3)c2)cc1 | inactive
O=C1CCCC2=C1C(c1[nH]ncc1Cl)NC(=NCCc1ccc(O)cc1)N2 (stereo not given) | inactive
Cc1ccc(NS(=O)(=O)c2cccc(C(=O)O)c2)cc1C | inactive
O=C1c2ccccc2C(=O)N1c1cccc(Cl)c1 | inactive
O=C1CCCC2=C1C(c1ccncc1Cl)N=C(Nc1nc3ccccc3o1)N2 (stereo not given) | inactive
CC(C)c1nc2c(cnn2C)c(=O)n1N | inactive
CC(=O)Nc1cccc(S(=O)(=O)N2CCN(S(=O)(=O)c3c(F)cccc3F)CC2)c1 | inactive
Cc1ccnc(NC(=S)N2CCN(C)CC2)c1 | inactive
Cc1ccc2nc3sc(C(=O)NCCN4CCOCC4)cc3cc2c1 | inactive
Cc1cc(C)n2ncc(C(=O)Nc3ccncc3)c2n1 | inactive
Cc1ccnc(NC(=S)N2CCN(c3ccc(Cl)c(Cl)c3)CC2)c1 | inactive
O=C(Nc1ccc(F)c(C(F)(F)F)c1)Nc1nc(-c2ccncc2)cs1 | inactive
CCN(CC)c1ccc(NC(=O)Nc2ccc(C(C)=O)cc2)cc1 | inactive
O=C(Nc1ccc(F)c(C(F)(F)F)c1)Nc1nnc(-c2ccncc2)o1 | inactive
O=C1Cc2cc(C(=O)c3ccco3)ccc2N1 | inactive
Cc1cccc(-c2nnc(C)n2CCCn2ccnc2)c1N | inactive
Cc1ccc(S(=O)(=O)Nc2cccc3ccc(C)nc23)cc1 | inactive
